Reference: PubChem BioAssay
Calls of active or inactive are those of the source.

What was measured:
[1] = test system: Plasmodium falciparum Sir2 (PF13_0152, Sir2A); assay: Plasmodium falciparum Sir2A binding compounds – biochemical, small-molecule microarray, 635 nm fluorescence, primary screen (AID 1098); conditions: fluorescence 635 nm, higher = more signal;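 note: score merges spot fluorescence intensity with its signal-to-noise ratio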
[2] = probe aDKK1 binding to arrayed compounds – biochemical, biotinylated probe, 635/667 nm fluorescence, primary screen (AID 1099); conditions: small-molecule microarray, higher = more signal;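 note: score merges 667nm spot fluorescence with signal to noise across triplicate slides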
[3] = probe aCHRDL2 binding to arrayed compounds – biochemical, biotinylated probe, 635/667 nm fluorescence, primary screen (AID 1100); conditions: small-molecule microarray, higher = more signal
[4] = change in splice reporter luminescence, either direction, cell-based, HEK293, spliceosome inhibition project, primary screen (AID 1101); conditions: HEK293 splicing luciferase reporter, 24 h, higher = more signal, called active from +8 up or from −8 down;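 note: HEK293 cells carrying a splicing-competent luciferase reporter gene; test concentration not given here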
[5] = target: Fibroblast growth factor 10 (Homo sapiens) (UniProt O15520); assay: compounds binding fibroblast growth factor 10 – biochemical, small-molecule microarray, 635 nm fluorescence, primary screen (AID 1102); conditions: FGF10 binding, fluorescence 635 nm, higher = more signal
Sequence of Fibroblast growth factor 10 (Homo sapiens) (O15520 whole entry, looked up): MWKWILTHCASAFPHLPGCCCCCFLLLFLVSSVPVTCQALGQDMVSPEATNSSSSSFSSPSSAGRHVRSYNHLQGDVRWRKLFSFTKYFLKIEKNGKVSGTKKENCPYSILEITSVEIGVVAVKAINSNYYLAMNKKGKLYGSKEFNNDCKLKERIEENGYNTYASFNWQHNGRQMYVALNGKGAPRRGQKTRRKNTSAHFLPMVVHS

[6] = test system: glycogen synthase kinase-3 (GSK3A per assay name; protocol says GSK3B); assay: compounds binding glycogen synthase kinase-3 – biochemical, small-molecule microarray, 635 nm fluorescence, GSK3A, primary screen (AID 1103); conditions: fluorescence 635 nm, higher = more signal; note: the record names both GSK3A and GSK3B
[7] = target: Epidermal growth factor receptor (Homo sapiens) (UniProt P00533); assay: compounds binding epidermal growth factor receptor – biochemical, small-molecule microarray, 635 nm fluorescence, primary screen (AID 1104); conditions: EGFR binding, higher = more signal;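 note: score merges 667 nm emission intensity with spot signal to noise over triplicate slides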
Sequence of Epidermal growth factor receptor (Homo sapiens) (P00533 whole entry, looked up): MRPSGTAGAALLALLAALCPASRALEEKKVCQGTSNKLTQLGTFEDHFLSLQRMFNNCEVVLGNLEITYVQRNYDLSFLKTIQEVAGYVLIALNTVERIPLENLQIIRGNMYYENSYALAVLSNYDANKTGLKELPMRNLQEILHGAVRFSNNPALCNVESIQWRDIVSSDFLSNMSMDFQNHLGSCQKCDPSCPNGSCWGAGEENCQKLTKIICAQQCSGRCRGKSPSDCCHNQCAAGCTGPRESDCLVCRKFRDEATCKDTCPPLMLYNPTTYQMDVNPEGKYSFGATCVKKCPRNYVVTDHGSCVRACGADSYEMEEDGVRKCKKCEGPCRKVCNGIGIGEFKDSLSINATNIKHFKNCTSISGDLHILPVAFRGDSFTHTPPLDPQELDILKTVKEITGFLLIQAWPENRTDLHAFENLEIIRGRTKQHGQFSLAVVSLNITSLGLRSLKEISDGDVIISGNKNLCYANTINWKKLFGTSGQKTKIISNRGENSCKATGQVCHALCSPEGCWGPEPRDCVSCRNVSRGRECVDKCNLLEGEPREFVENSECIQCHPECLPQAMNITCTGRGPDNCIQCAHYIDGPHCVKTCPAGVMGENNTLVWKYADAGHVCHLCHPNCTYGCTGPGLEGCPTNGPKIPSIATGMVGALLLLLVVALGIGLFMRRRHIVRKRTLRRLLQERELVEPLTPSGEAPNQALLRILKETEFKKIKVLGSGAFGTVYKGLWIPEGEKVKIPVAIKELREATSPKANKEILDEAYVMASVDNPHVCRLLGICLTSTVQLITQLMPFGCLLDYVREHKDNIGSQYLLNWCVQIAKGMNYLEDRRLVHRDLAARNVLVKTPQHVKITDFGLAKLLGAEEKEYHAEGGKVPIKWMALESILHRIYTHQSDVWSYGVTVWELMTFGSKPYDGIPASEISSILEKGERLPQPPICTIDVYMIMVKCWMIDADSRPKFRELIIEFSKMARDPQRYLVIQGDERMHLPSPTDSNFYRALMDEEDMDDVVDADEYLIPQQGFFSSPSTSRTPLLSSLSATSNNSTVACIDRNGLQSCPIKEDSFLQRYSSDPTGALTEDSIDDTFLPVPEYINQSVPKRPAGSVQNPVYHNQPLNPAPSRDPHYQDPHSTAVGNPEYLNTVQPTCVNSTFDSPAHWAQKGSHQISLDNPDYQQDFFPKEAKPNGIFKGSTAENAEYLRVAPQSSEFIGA

[8] = target: Follistatin-related protein 3 (Homo sapiens) (UniProt O95633); assay: compounds binding follistatin-related protein 3 – biochemical, small-molecule microarray, 635 nm fluorescence, primary screen (AID 1105); conditions: FSTL3 binding, higher = more signal;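 note: score merges emission near 667 nm and signal to noise per printed spot across three slides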
Sequence of Follistatin-related protein 3 (Homo sapiens) (O95633 whole entry, looked up): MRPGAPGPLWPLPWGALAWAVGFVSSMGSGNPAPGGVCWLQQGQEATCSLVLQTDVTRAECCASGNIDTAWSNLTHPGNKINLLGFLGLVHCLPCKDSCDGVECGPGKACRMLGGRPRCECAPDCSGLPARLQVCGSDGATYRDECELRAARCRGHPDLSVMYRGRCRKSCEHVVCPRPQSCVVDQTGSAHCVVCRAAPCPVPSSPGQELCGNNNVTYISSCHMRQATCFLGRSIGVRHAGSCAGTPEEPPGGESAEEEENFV

[9] = target: Dickkopf-related protein 1 (Homo sapiens) (UniProt O94907); assay: small molecules binding DKK1 protein – biochemical, small-molecule microarray, 635 nm fluorescence scan, primary screen (AID 1106); conditions: higher = more signal;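 note: score merges emission near 667 nm with signal to noise over three replicate slides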
Sequence of Dickkopf-related protein 1 (Homo sapiens) (O94907 whole entry, looked up): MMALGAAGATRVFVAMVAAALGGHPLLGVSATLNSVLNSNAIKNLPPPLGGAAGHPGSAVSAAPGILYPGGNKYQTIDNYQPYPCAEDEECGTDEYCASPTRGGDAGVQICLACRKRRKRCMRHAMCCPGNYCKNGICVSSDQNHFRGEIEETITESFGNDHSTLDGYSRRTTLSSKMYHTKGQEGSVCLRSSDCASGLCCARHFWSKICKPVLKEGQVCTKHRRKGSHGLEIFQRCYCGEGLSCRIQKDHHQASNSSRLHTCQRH

[10] = test system: Inhibin beta A chain (activin A); assay: small molecules binding activin A – biochemical, small-molecule microarray, 635 nm fluorescence scan, primary screen (AID 1107); conditions: INHBA, higher = more signal;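 note: mouse activin A protein probed at 4.33 µg/mL on printed slides; score merges bound-protein fluorescence near 667 nm with spot signal-to-noise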
[11] = test system: Human papillomavirus type 1a protein E7 (residues 44-93); assay: small molecules binding HPV E7 44-93 – biochemical, small-molecule microarray, residues 44-93, 635 nm fluorescence, primary screen (AID 1108); conditions: fluorescence 635 nm, higher = more signal;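 note: E7 fragment applied at 1 µg/mL in TBST for 1 h at 4 C; score combines spot fluorescence with its signal to noise ratio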
[12] = hepatitis C replication reporter changes, two-sided – Huh7 cells, luciferase reporter, HCV replication inhibitor project, primary screen (AID 1109); conditions: Huh7 HCV replicon luciferase reporter, 48 h; higher = more signal;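 note: huh7 hepatoma cells harbouring a luciferase neomycin HCV replicon reporter; luciferase luminescence as measure of HCV replicon replication; test concentration not given here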
[13] = target: Left-right determination factor 2 (Homo sapiens) (UniProt O00292); assay: small molecules binding LEFTY2 protein – biochemical, small-molecule microarray, 635 nm fluorescence scan, primary screen (AID 1110); conditions: higher = more signal
Sequence of Left-right determination factor 2 (Homo sapiens) (O00292 whole entry, looked up): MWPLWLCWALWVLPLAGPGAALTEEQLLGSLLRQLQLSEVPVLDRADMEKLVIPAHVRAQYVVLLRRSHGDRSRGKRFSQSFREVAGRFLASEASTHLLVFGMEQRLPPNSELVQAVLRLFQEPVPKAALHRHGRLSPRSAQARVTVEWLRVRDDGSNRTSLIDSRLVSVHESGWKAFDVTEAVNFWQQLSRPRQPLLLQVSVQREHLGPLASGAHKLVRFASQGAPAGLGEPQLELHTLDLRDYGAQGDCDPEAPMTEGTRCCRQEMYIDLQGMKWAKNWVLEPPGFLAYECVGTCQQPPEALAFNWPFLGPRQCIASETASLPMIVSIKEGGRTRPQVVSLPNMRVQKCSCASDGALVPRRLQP

[14] = target: Calmodulin-1 (Homo sapiens) (UniProt P0DP23); assay: small molecules binding calmodulin-1 with EGTA – biochemical, small-molecule microarray, Cy5-labelled CALM1, profiling panel (AID 1111); conditions: Cy5-CALM1 binding fluorescence, higher = more signal;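 note: labelled calmodulin applied in Tris saline Tween buffer holding calcium plus EGTA and DTT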
[15] = target: Calmodulin-1 (Homo sapiens) (UniProt P0DP23); assay: small molecules binding Ca-loaded calmodulin-1 – biochemical, small-molecule microarray, Cy5-labelled CALM1, plus calcium, artefact control for SMM control-protein annotation, profiling panel (AID 1112); conditions: Cy5-CALM1 binding fluorescence, higher = more signal;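 note: score merges spot fluorescence with signal to noise from triplicate slides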
[16] = probe aWnt5a binding to arrayed compounds – biochemical, biotinylated probe, 635/667 nm fluorescence, primary screen (AID 1113); conditions: small-molecule microarray, higher = more signal;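 note: score merges 667 nm fluorescence intensity with signal-to-noise per printed feature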
[17] = probe aShh binding to arrayed compounds – biochemical, biotinylated probe, 635/667 nm fluorescence, primary screen (AID 1114); conditions: small-molecule microarray, higher = more signal;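 note: probe is biotin-labelled aShh protein from a stem cell growth factor screen; measures binding of labelled protein to compounds printed on the slide; score merges feature fluorescence at 667 nm with signal-to-noise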
[18] = probe aNog binding to arrayed compounds – biochemical, biotinylated probe, 635/667 nm fluorescence, primary screen (AID 1115); conditions: small-molecule microarray, higher = more signal;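 note: probe is biotinylated aNog protein used at 0.15 µg/mL for 1 h at 4 C; z-score combines 667 nm fluorescence of each spot with its signal to noise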
[19] = target: Torsin-1A-interacting protein 1 (Homo sapiens) (UniProt Q5JTV8); assay: compound microarray binding of lysate hLAP1 – cell lysate, small-molecule microarray, COS7 lysate, 635/667 nm fluorescence, primary screen (AID 1116); conditions: 635 nm fluorescence, higher = more signal
Sequence of Torsin-1A-interacting protein 1 (Homo sapiens) (Q5JTV8 whole entry, looked up): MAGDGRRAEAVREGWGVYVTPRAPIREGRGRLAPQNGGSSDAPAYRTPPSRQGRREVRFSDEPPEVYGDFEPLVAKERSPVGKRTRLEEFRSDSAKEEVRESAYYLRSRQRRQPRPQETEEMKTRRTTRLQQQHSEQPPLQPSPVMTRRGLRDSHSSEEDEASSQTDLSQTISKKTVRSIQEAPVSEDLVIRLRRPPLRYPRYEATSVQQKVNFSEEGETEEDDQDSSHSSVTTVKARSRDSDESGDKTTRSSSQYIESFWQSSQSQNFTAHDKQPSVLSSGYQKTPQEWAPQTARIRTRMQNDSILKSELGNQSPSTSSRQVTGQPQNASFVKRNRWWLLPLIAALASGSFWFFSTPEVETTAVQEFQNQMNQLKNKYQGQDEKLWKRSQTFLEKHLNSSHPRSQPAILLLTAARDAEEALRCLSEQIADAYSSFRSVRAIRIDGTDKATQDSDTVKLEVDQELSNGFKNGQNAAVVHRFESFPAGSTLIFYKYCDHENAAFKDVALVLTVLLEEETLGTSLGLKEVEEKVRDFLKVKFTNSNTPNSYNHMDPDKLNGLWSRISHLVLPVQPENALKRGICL

[20] = target: Alpha-bungarotoxin (Bungarus multicinctus) (UniProt P60615); assay: compounds binding labelled alpha-BTX control protein – biochemical, small-molecule microarray, Alexa647 label, 635/667 nm fluorescence, artefact control for SMM control protein annotation, profiling panel (AID 1117); conditions: alpha-BTX-A647 binding fluorescence, higher = more signal
Sequence of Alpha-bungarotoxin (Bungarus multicinctus) (P60615 whole entry, looked up): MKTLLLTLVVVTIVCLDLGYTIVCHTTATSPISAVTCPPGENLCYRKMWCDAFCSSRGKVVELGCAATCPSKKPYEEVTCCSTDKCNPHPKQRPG

Row | SMILES | composite z-score [1] | composite z-score [2] | composite z-score [3] | z-score [4] | composite z-score [5] | composite z-score [6] | composite z-score [7] | composite z-score [8] | composite z-score [9] | composite z-score [10] | composite z-score [11] | z-score [12] | composite z-score [13] | composite z-score [14] | composite z-score [15] | composite z-score [16] | composite z-score [17] | composite z-score [18] | composite z-score [19] | composite z-score [20]
1 | C=CCC1(CC=C)C[C@H]2CO[C@H](c3ccc(OC)cc3)N2C1=O | 0.695 | -0.17 | 0.317 | -0.512 (inactive) | -0.193 | -0.217 | 0.291 | 0.576 | 0.917 | 1.55 | -0.107 | 0.805 | 0.447 | -1.56 | -2.31 | -0.124 | -0.271 | -0.0887 | 0.656 | 0.278
2 | O=C1c2ccccc2[C@@]2(Cc3ccccc3N(CC(F)(F)F)C2=O)[C@H](c2ccc(CO)cc2)N1Cc1ccccc1C(F)(F)F | -1.84 | 0.471 | 0.957 | -0.0373 (inactive) | -0.316 | -1.41 | -0.903 | -1.15 | -1.95 | 1.04 | -0.713 | 0.301 | -0.888 | -0.434 | 0.0123 | -0.104 | -0.0243 | 0.673 | -0.459 | -1.7
3 | COc1ccc(/C=C/C(=O)c2cccc(OCC(=O)OC(C)(C)C)c2)cc1 | 0.726 | 0.145 | 0.436 | -0.611 (inactive) | -0.189 | 0.483 | -0.693 | -0.525 | -0.442 | 0.379 | 0.268 | 1.33 | -0.606 | -0.0784 | -0.159 | -0.173 | -0.2 | -0.5 | 0.154 | 0.45
4 | CC(C)C(CO)N1C(=O)[C@@H]2C3C(=O)OCCC/C=C\[C@H]3OC23C=CCN(C(C)C)C(=O)[C@@H]13 (stereo not given in full) | 1.86 | -0.191 | 0.481 | -0.895 (inactive) | -0.547 | -0.875 | -1.2 | -0.826 | -0.868 | 0.968 | -0.359 | -0.069 | -0.73 | -0.467 | -0.14 | -0.221 | -0.0035 | 0.0599 | 1.69 | -1.61
5 | O=C1O[C@H](c2ccccc2)[C@H](c2ccccc2)N2[C@H]1[C@@H](C(=O)NC[C@H](O)c1ccccc1)[C@]1(C(=O)Nc3ccc(C#CC4(O)CCCCCC4)cc31)[C@H]2c1ccc(O)cc1 | 0.59 | 0.601 | 0.471 | 1.13 (inactive) | 1.05 | 1.15 | 0.251 | 0.715 | 0.324 | -0.0905 | 1.35 | 0.34 | 0.462 | 0.612 | 0.107 | -0.0542 | -0.0769 | 0.528 | 1.08 | 1.34
6 | C=CC[C@@]1(C(=O)NCc2ccccc2)N=C(c2ccc(OCCCO)cc2)O[C@@H]1c1ccccc1 | 1.54 | 0.787 | 1.31 | -1.19 (inactive) | -0.28 | 0.659 | -1.08 | -0.571 | -0.918 | 0.997 | 0.483 | -3.03 | -0.762 | 1.68 | 0.369 | -0.101 | 0.123 | 0.49 | 1.68 | 1.1
7 | COc1ccc(C#Cc2ccc3c(c2)[C@]2(C(=O)N3)[C@H](c3ccc(O)cc3)N3[C@H](c4ccccc4)[C@H](c4ccccc4)OC(=O)[C@H]3[C@@H]2C(N)=O)cc1 | 0.348 | -0.0576 | 0.698 | 6.64 (inactive) | -0.425 | -0.381 | -1.06 | -1.08 | -0.67 | 0.227 | 0.53 | -1.68 | -1.07 | 0.0315 | 1.03 | -0.136 | 0.0735 | 0.482 | -0.203 | 0.997
8 | COCCOC(=O)N1C(=O)[C@@]2(c3cc(C#CCCO)ccc31)[C@H](c1ccccc1OCCO)N1[C@H](c3ccccc3)[C@H](c3ccccc3)OC(=O)[C@H]1[C@@H]2C(=O)NC[C@H](O)c1ccccc1 | 1.34 | 0.704 | 0.416 | -0.428 (inactive) | 1.16 | 1.22 | 0.2 | 1.35 | 0.74 | 0.274 | 0.722 | -1.53 | 0.449 | 1.11 | 0.678 | -0.0512 | 0.275 | 0.482 | 1.38 | 1.89
9 | COCCOC(=O)N1C(=O)[C@@]2(c3cc(C#CC4(O)CCCCCC4)ccc31)[C@H](c1ccccc1OCCO)N1[C@H](c3ccccc3)[C@H](c3ccccc3)OC(=O)[C@H]1[C@@H]2C(=O)Nc1nc2ccccc2s1 | 0.81 | 0.55 | 0.65 | -0.318 (inactive) | 0.989 | 1.23 | 0.45 | 1.07 | 0.816 | 0.995 | 0.425 | -1.51 | 0.636 | 1.59 | 0.941 | 0.0317 | 0.275 | 0.182 | 1.46 | 2.25
10 | C=CCN1C(=O)[C@@]2(O[C@@H](CCO)[C@H]([Si](C)(C)c3ccc(OC)cc3)[C@H]2C)c2cc(N(C=O)c3ccccc3)ccc21 | 0.592 | 0.235 | 0.453 | -3.43 (inactive) | 0.341 | -0.0443 | -0.131 | 0.131 | 0.0733 | 1.01 | 0.192 | -5.12 | 0.0105 | 0.905 | 1.06 | -0.0643 | -0.138 | 0.238 | 0.473 | 0.37
11 | COC(=O)C1=CC(c2ccc(CO)cc2)=CC(c2cccs2)N(C)C=C1C(=O)OC (stereo not given) | 1.52 | 0.772 | 1.13 | -1.77 (inactive) | -0.0489 | -0.57 | -0.407 | 0.409 | -0.813 | 1.46 | -0.526 | -0.176 | -0.76 | 1.36 | 0.774 | -0.096 | 0.138 | 0.603 | 0.107 | 0.765
